From PubChem BioAssay (Tox21) come the findings set out here.

Unmarked numbers belong to inactive results. Results filed as inconclusive are left out. Active and inactive are the calls of the source. Unless noted, calls follow the shape of the full dose curve.

The nature of assay [1]: Nuclear factor erythroid 2-related factor 2/antioxidant responsive element (Nrf2/ARE) small molecule agonists: qHTS cell viability counter screen in human keratinocytes (AID 1919968; active = well fitted curve in the direction sought with a large enough effect in the repeat runs; an effect the other way counts as inactive or inconclusive; also: nearly all actives have a fitted effect of over 55% in size). Put shortly:
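Seed 1,500 KeratinoSens cells per well, then incubate 5 h at 37 C/5% CO2. Add compounds in DMSO and incubate 23 h. Add CellTiter-Fluor, wait 1 h and read fluorescence.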
(qHTS replaces the single test concentration by a dilution series.)

A short description of assay [2]: Nuclear factor erythroid 2-related factor 2/antioxidant responsive element (Nrf2/ARE) small molecule agonists: luciferase reporter gene qHTS assay in human keratinocytes (AID 1919969). Also: nearly all actives have a fitted effect of over 35% in size. Also: potency is read from the fitted curve at half-maximal effect.
For assay [3], the target named is Gonadotropin-releasing hormone receptor (Homo sapiens) (UniProt P30968). Put plainly: Human gonadotropin-releasing hormone receptor (GnRHR) small molecule agonists, calcium flux assay in GnRHR-HEK293 cells (AID 1920063). Also: nearly all actives have a fitted effect of over 35% in size. In short, it runs like this:
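Cells: HEK293 stably expressing human GnRHR. Steps: overnight (18 h) culture, 1 h calcium dye loading at 37 C, compound addition, kinetic fluorescence read at 480/540 nm. Each compound tested at 15 concentrations in triplicate.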

Assay [4] concerns the target KiSS-1 receptor (Homo sapiens) (UniProt Q969F8). Put plainly: Human kisspeptin (KISS1R) small molecule agonists, calcium flux assay in KISS1R-HEK293 cells (AID 1920064; active = well fitted curve in the direction sought with a large enough effect in the repeat runs; an effect the other way counts as inactive or inconclusive). Put shortly: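 Cells plated and incubated 18 h; dye added, 1 h at 37 C; compounds in DMSO pinned in; signal read at 480/540 nm every second for 3 min. Each compound tested at 15 concentrations in triplicate.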

Assay [5] in a line: G protein-coupled receptor (GPCR) small molecule agonists, calcium flux assay: HEK293 wild type cell line counter screen (AID 1920065). In short, it runs like this: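 Counter-screen of the Tox21 10K library for non-specific calcium release: dye-loaded cells received compounds in DMSO and were monitored by kinetic fluorescence (480/540 nm, 3 min). Fifteen concentrations, run in triplicate.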
Background: Calcium assays in cells follow changes in intracellular calcium, usually with a dye or a luminescent sensor.

Assay [6] is described as follows: p53 small molecule agonists, cell-based qHTS assay with human liver microsomes (AID 1963577).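 Also: p53 response element beta-lactamase reporter cells with liver microsomes plus NADPH.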 Put shortly:
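16 h, 37 C exposure of p53RE-bla cells to compounds with human liver microsomes and NADPH (0.5 mg/mL final each); detection via LiveBLAzer mixture, 2 h dark at room temperature.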

Assay [7] is described as follows: p53 small molecule agonists, cell-based qHTS assay with rat liver microsomes (AID 1963578). In short, it runs like this:
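With rat liver microsomes and NADPH present (0.5 mg/mL final each), p53RE-bla cells are treated with compound for 16 h at 37 C. LiveBLAzer detection mixture is then applied for 2 h at room temperature in the dark.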

The nature of assay [8]: p53 small molecule agonists, cell-based qHTS assay with human liver microsomes: qHTS cell viability counter screen (AID 1963579). Also: nearly all actives have a fitted effect of over 45% in size. Put shortly: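 In this multiplexed counter screen, the reporter plates were subsequently treated with CellTiter-Glo so that cell viability, reflected by luminescence, could be recorded for p53RE-bla cells dosed 16 h with compounds under microsomal activation (HLM and NADPH).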

Assay [9] is described as follows: p53 small molecule agonists, cell-based qHTS assay (AID 1963582; active = well fitted activation curve with a large enough effect in the signal ratio in the repeat runs, not every such curve was filed as active; the % refers to the signal ratio). Put shortly: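 Quantitative HTS in p53RE-bla cells: after a 5 h settling period, compounds delivered in DMSO were left on cells for 16 h at 37 C, and reporter induction was measured as fluorescence following 2 h substrate loading.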
The target in assay [10] is 5-hydroxytryptamine receptor 2A (Homo sapiens) (UniProt P28223). Description: 5-hydroxytryptamine receptor 2A (HTR2A) small molecule antagonists, cell-based qHTS assay (AID 1963586). Also: nearly all actives have a fitted effect of over 45% in size. In short, it runs like this: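 Antagonist-mode intracellular calcium assay: DOI (4 nM) added after 5 min compound pre-incubation at room temperature to dye-loaded HTR2A-CHO cells. Fluorescence followed for 3 min, sampled every second.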
5-hydroxytryptamine receptor 2A (Homo sapiens), sequence (P28223 whole entry, looked up): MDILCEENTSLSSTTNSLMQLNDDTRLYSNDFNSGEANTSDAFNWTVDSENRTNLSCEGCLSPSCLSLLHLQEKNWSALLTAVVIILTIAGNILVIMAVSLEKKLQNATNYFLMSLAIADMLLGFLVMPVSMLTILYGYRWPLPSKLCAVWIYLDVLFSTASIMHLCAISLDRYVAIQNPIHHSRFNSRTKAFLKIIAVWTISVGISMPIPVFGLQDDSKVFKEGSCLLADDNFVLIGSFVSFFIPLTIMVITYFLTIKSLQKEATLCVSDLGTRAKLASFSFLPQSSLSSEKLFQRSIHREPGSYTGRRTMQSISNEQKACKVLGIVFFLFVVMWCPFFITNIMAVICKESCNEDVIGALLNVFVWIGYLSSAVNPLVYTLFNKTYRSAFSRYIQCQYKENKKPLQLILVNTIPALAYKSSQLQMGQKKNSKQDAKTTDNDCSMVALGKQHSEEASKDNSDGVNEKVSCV

Assay [11] shares this target. Put plainly: 5-hydroxytryptamine receptor 2A (HTR2A) small molecule agonists, cell-based qHTS assay (AID 1963587). Also: nearly all actives have a fitted effect of over 30% in size. Put shortly: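 HTR2A-CHO cells, plated 18 h at 37 C/5% CO2, dye-loaded 1 h at 37 C; compounds in DMSO added by pin tool (agonist mode). Intracellular calcium flux read as kinetic fluorescence on FDSS over 2 min at 1 s intervals.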
The target of assay [12] is Muscarinic acetylcholine receptor M1 (Homo sapiens) (UniProt P11229). Put plainly: Cholinergic receptor muscarinic 1 (CHRM1) small molecule antagonists, cell-based qHTS assay (AID 1963588). Also: nearly all actives have a fitted effect of over 40% in size. Put shortly:
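CHRM1-CHO calcium-flux assay, antagonist mode. Cells were seeded 18 h, dye-loaded 1 h at 37 C and given compound for 5 min at RT, then acetylcholine was added at 50nM. FDSS fluorescence was read 3 min; 15 concentrations, three runs.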

Assay [13] has the same target. Description: Cholinergic receptor muscarinic 1 (CHRM1) small molecule agonists, cell-based qHTS assay (AID 1963589). Also: nearly all actives have a fitted effect of over 35% in size. In short, it runs like this: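 Agonist-mode qHTS in CHO cells stably carrying human muscarinic M1. Intracellular calcium is tracked by fluorescence every second after compound transfer; each compound runs at 15 concentrations in three independent runs.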

The target in assay [14] is Beta-2 adrenergic receptor (Homo sapiens) (UniProt P07550). Description: Adrenergic beta2 receptor (ADRB2) small molecule antagonists, cell-based qHTS assay (AID 1963592). Also: series mostly up to about 92 µM; nearly all actives have a fitted effect of over 50% in size. Put shortly:
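Cells (CHO, stable ADRB2 overexpression) incubated 18-20hr at 37C; compounds added from DMSO; agonist mix (1nM isoproterenol, 100uM IBMX, 25uM Ro-20-1724) added; 0.5hr RT; d2-cAMP and anti-cAMP-cryptate added; 1hr RT; 665/615 nm read.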

In assay [15] the target is D(2) dopamine receptor (Homo sapiens) (UniProt P14416). Description: Dopamine D2 receptor (DRD2) small molecule agonists, cell-based qHTS assay (AID 1963594). Also: nearly all actives have a fitted effect of over 35% in size. Also: potency is read from the fitted curve at half-maximal effect. Put shortly: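 HEK293 cells stably expressing DRD2 were cultured 24 h at 37 C, then given Ro20-1724 (0.1 mM final) and compounds for 10 min at room temperature. NKH477 (200nM) was then added for 30 min. cAMP was read by HTRF.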
D(2) dopamine receptor (Homo sapiens), sequence (P14416 whole entry, looked up): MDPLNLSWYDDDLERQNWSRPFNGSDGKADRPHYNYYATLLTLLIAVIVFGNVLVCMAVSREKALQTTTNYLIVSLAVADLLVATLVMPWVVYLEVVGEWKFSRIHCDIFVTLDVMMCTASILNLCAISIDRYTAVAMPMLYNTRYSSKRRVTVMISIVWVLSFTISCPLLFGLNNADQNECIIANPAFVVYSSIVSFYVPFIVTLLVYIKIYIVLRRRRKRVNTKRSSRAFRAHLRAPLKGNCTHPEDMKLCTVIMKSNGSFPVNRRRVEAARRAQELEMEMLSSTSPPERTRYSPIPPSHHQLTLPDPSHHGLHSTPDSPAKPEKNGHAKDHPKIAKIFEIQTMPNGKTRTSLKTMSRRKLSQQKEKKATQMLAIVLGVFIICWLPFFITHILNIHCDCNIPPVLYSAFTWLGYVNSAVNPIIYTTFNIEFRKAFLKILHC

For assay [16] the target is unchanged. Put plainly: Dopamine D2 receptor (DRD2) small molecule antagonists, cell-based qHTS assay (AID 1963595; active = well fitted inhibition curve with a large enough effect in the signal ratio in the repeat runs, with a control signal flat; the % refers to the signal ratio; also: potency is read from the fitted curve at half-maximal effect). In short, it runs like this: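 Antagonist mode in DRD2-HEK293 cells: after compound addition with 0.1 mM Ro20-1724, cells received quinpirole (12 nM) and NKH477 (200 nM) for 30 min at room temperature; HTRF cAMP read after 1 h detection.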
A short description of assay [17]: cAMP Responsive Elements (CRE) small molecule agonists, cell-based qHTS assay (AID 1963590). Also: potency is read from the fitted curve at half-maximal effect. Put shortly: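 Agonist mode qHTS in CRE-bla HEK 293T cells: compounds dosed from DMSO for 3 h at 37 C/5% CO2, followed by LiveBLAzer B/G FRET substrate for 2 h at room temperature.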
Assay [18] is described as follows: cAMP Responsive Elements (CRE) small molecule antagonists, cell-based qHTS assay (AID 1963591; active = well fitted inhibition curve with a large enough effect in the signal ratio in the repeat runs, not every such curve was filed as active; the % refers to the signal ratio). Put shortly:
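Antagonist mode: test compounds are co-incubated with the adenylyl cyclase activator NKH477 (0.25 uM final) on CRE-bla HEK293T cells for 3 h at 37 °C, followed by LiveBLAzer substrate loading.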

For assay [19], the target named is Beta-2 adrenergic receptor (Homo sapiens) (UniProt P07550). Put plainly: Adrenergic beta2 receptor (ADRB2) small molecule agonists, cell-based qHTS assay (AID 1963593).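 Also: CHO cells stably overexpressing human ADRB2.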 Put shortly: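 CHO cells stably over-expressing ADRB2 were plated overnight at 37C, then dosed with compounds plus a stimulation mix containing 100uM IBMX and 25uM Ro-20-1724 for 0.5hr at room temperature. cAMP was measured by HTRF competition, 1hr.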
Beta-2 adrenergic receptor (Homo sapiens), sequence (P07550 whole entry, looked up): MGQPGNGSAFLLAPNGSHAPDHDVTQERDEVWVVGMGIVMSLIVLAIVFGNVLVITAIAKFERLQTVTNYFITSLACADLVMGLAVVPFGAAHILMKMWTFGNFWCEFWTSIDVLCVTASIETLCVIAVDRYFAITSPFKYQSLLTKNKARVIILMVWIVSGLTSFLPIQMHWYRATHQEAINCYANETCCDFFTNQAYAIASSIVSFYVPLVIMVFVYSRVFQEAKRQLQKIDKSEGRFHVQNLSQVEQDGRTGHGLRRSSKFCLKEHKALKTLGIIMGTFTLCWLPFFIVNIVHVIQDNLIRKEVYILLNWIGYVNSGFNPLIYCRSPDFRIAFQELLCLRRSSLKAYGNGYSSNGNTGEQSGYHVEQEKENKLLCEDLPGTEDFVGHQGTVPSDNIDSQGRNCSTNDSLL

The nature of assay [20]: p53 small molecule agonists, cell-based qHTS assay with rat liver microsomes: qHTS cell viability counter screen (AID 1963580). Also: nearly all actives have a fitted effect of over 45% in size. In short, it runs like this: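 In HCT-116 cells carrying a p53 response element-bla reporter, compounds were metabolically activated in situ by rat liver microsomes with NADPH over 16 h. Cell ATP content then served as the cytotoxicity measure.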

Gonadotropin-releasing hormone receptor (Homo sapiens), sequence (P30968 whole entry, looked up): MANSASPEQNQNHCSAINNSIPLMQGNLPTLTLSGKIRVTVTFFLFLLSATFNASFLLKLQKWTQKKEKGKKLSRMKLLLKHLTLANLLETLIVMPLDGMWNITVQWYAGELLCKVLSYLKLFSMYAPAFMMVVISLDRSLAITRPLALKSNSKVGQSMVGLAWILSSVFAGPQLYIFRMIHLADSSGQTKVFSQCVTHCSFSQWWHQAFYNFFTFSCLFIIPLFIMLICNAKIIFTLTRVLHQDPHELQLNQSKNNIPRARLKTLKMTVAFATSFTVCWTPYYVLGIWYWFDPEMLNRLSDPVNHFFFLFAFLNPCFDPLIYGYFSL
Muscarinic acetylcholine receptor M1 (Homo sapiens), sequence (P11229 whole entry, looked up): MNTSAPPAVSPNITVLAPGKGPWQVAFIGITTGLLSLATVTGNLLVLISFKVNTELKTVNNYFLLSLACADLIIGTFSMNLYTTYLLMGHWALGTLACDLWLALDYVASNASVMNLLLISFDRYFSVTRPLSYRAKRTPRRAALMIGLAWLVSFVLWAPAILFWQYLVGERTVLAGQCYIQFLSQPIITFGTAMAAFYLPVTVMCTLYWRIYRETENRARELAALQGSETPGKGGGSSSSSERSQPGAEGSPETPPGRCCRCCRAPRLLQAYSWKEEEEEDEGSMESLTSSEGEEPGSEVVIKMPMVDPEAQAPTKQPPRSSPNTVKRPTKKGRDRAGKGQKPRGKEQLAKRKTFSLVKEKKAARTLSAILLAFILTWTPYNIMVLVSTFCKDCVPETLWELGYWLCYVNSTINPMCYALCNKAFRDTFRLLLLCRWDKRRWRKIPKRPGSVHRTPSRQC
KiSS-1 receptor (Homo sapiens), sequence (Q969F8 whole entry, looked up): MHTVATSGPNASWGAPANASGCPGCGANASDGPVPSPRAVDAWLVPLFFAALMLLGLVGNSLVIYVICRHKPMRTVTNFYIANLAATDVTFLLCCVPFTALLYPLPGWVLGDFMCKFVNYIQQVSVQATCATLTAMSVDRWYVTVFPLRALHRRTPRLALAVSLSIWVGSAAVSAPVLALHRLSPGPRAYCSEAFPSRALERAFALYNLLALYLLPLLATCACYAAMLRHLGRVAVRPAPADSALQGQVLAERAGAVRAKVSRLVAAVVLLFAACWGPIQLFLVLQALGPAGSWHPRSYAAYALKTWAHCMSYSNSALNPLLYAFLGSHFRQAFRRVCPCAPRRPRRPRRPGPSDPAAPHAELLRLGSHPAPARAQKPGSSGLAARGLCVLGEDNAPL

As for `CC1(C)CCC(C)(C)c2cc(NC(=O)c3ccc(C(=O)O)cc3)ccc21`, the Potency entry in [1], in assay [2], in assay [3], in [6], in [7] and in assay [8] was “inactive” in each case. Further, the Potency result in assay [9], in [10], in assay [11], in assay [12], in assay [13] and in assay [14] was “inactive” in each case. Moreover, the Potency result in assay [16] was “inactive”. Further, the result in [4] and in [5] was inactive. The Potency in assay [15] was 1.06 µM (active).

`c1ccc(COCc2ccccc2)cc1`: the Potency entry in [1], in assay [2], in [3], in [6], in assay [7] and in assay [8] was “inactive” each time. In addition, the Potency entry in [9], in assay [10], in assay [11], in [12], in assay [13] and in [17] was “inactive” each time. Also, the Potency result in assay [18], in assay [14], in assay [15] and in [16] was “inactive” each time. The result in assay [4] and in [5] was inactive.

As to `CC/C=C\CCOC(C)=O`, the Potency result in [1], in assay [2], in assay [3], in [6], in assay [7] and in assay [8] was “inactive” throughout. For the same compound, the Potency result in assay [9], in assay [10], in [11], in assay [12], in assay [13] and in assay [17] was “inactive” throughout. For the same compound, the Potency result in assay [18], in assay [14] and in assay [16] was “inactive” in each case. Besides, the result in assay [4] and in assay [5] was inactive.

Regarding `CN1C[C@H](C(=O)N[C@]2(C)O[C@@]3(O)[C@@H]4CCCN4C(=O)[C@H](Cc4ccccc4)N3C2=O)C[C@@H]2c3cccc4[nH]cc(c34)C[C@H]21`, the Potency entry in assay [1], in assay [2], in assay [3], in assay [6], in assay [7] and in [8] was “inactive” in each case. The Potency entry in assay [9] is “inactive”. Also, the outcome in assay [4] and in assay [5] was inactive.

Regarding `CNC(=O)c1cnn(-c2nc(N)c3ncn([C@@H]4O[C@H](CO)[C@@H](O)[C@H]4O)c3n2)c1`, the Potency entry in [1], in [2], in [3], in assay [6], in assay [7] and in assay [8] was “inactive” throughout. The Potency entry in assay [9], in [10], in assay [11], in [12], in assay [13] and in assay [14] was “inactive” each time. Moreover, the Potency result in [19] was “inactive”. The result in assay [4] and in assay [5] was inactive. The Potency is 11.9 µM (active) in assay [17] and 1.88 µM (active) in assay [16].

Consider `COc1cc(OC)cc(OC)c1`, for which the Potency entry in [1], in [2], in assay [3], in assay [6], in assay [7] and in assay [8] was “inactive” throughout. Further, the Potency result in [9], in assay [10], in assay [11], in [12], in assay [13] and in [17] was “inactive” throughout. In addition, the Potency entry in [18], in assay [19] and in assay [16] was “inactive” each time. Further, the outcome in assay [4] and in assay [5] was inactive.

As to `CCC(=O)O[C@]1(C(=O)CCl)[C@@H](C)C[C@H]2[C@@H]3CCC4=CC(=O)C=C[C@]4(C)[C@@]3(F)[C@@H](O)C[C@@]21C`, the Potency result in assay [1], in [2], in [3], in assay [6], in assay [7] and in assay [8] was “inactive” each time. The Potency entry in assay [20], in assay [14], in [19], in assay [15] and in assay [16] was “inactive” throughout. For the same compound, the result in [4] and in [5] was inactive.

Turning to `O=C(O)c1cn(C2CC2)c2cc(Cl)c(F)cc2c1=O`, the Potency result in assay [1], in [3], in [6], in assay [7], in assay [8] and in assay [9] was “inactive” in each case. The Potency entry in assay [10], in [11], in [12], in assay [13] and in assay [14] was “inactive” each time. Further, in assay [2], the Potency was 13.3 µM (active). Further, the outcome in assay [4] and in assay [5] was inactive.
